MEP2-GFP yeast – modulators of TOR pathway MEP2-GFP in S. cerevisiae; S. cerevisiae MEP2-GFP strain, flow cytometry GFP, 3 h; 100% = DMSO control level; GFP response vs DMSO, % at 10 µM; actives 0.51% (n = 330,000); AID 2016;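 active = GFP response versus DMSO above a set limit, roughly screen mean plus 3 SD, cut at about 180% in these data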;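 also: median GFP fluorescence of the barcode-gated MEP2-GFP cells per well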
AGP1 TOR yeast – modulators of TOR pathway AGP1-GFP in S. cerevisiae; S. cerevisiae AGP1-GFP multiplex flow cytometry, 3 h; GFP as percent of DMSO wells; GFP response vs DMSO, % at 10 µM; actives 0.02% (n = 320,000);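 active = GFP response relative to DMSO above a set limit, near screen average plus 3 SD, cut at about 150% in these data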;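 also: median GFP channel fluorescence of the gated AGP1 strain per well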
LAP4 TOR yeast – modulators of TOR pathway LAP4-GFP in S. cerevisiae. S. cerevisiae LAP4-GFP multiplex, flow cytometry GFP, 3 h; median GFP as percent of DMSO wells. GFP response vs DMSO, % at 10 µM. actives 0.34% (n = 320,000);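 active = GFP response vs DMSO above a set limit, about the screen mean plus 3 SD, cut at about 150% in these data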
RPL19A TOR yeast – alters RPL19A-GFP fluorescence in TOR pathway yeast screen; S. cerevisiae RPL19A-GFP strain, flow cytometry, 3 h; hits give low values; percent response vs DMSO, % at 10 µM; actives 0.3% (n = 330,000); AID 2025;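 active = percent response vs DMSO below 50%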;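 also: median channel GFP fluorescence of the barcoded RPL19A-GFP strain; ratio of sample median GFP to plate DMSO average so 100% = DMSO; lower means less RPL19A-GFP as with rapamycin TOR inhibition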
CIT2-GFP yeast – modulators of TOR pathway CIT2-GFP in S. cerevisiae. actives 0.065% (n = 320,000). S. cerevisiae CIT2-GFP strain, flow cytometry, 3 h; 100 means same as DMSO wells. GFP response vs DMSO, % at 10 µM. AID 2029;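 active = GFP response relative to DMSO above a set limit, near the screen mean plus 3 SD, cut at about 150% in these data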;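 also: ratio of well median GFP fluorescence to mean of DMSO wells on the plate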
LAP4-GFP pick2 – reconfirmed LAP4-GFP TOR pathway modulator in yeast; GFP response vs DMSO, % at 10 µM; actives 20% (n = 590); shares compounds with LAP4 TOR yeast; S. cerevisiae LAP4-GFP strain, flow cytometry GFP, 3 h;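 active = GFP signal as percent of the solvent control above about 150%, meaning raised reporter expression, limit read from the data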;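 also: ratio of well median GFP fluorescence to plate DMSO mean so 100% = DMSO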
MEP2 cherry2 – reconfirmed MEP2-GFP TOR pathway modulator in yeast. S. cerevisiae MEP2-GFP strain, flow cytometry GFP, 3 h. actives 10% (n = 590). AID 2622. shares compounds with LAP4 TOR yeast. GFP response vs DMSO, % at 10 µM;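 active = GFP signal above 150% of the solvent control wells, that is a rise of more than half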;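 also: median channel GFP fluorescence of all gated yeast cells per well; ratio of median GFP to plate DMSO average so 100% = DMSO level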
RPL19A-GFP pick2 – reconfirmed modulator of RPL19A-GFP TOR reporter in yeast; shares compounds with LAP4 TOR yeast; S. cerevisiae RPL19A-GFP strain, flow cytometry GFP, 3 h; hits give low values; 100% means same as DMSO wells; GFP response vs DMSO, % at 10 µM; actives 3% (n = 590); AID 2623;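 active = under 65% GFP response relative to DMSO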;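 also: median GFP channel fluorescence per well over the all cells gate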
CIT2-GFP pick2 – second confirmation of modulators of TOR reporter CIT2-GFP in yeast | shares compounds with LAP4 TOR yeast | S. cerevisiae CIT2-GFP strain, flow cytometry GFP, 3 h; DMSO control wells read 100% | actives 8% (n = 590) | AID 2624 | GFP response vs DMSO, % at 10 µM;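 active = GFP response vs DMSO above about 150%, limit read from the data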;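 also: median green fluorescence per well over all gated yeast cells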
AGP1-GFP pick2 – second confirmation of modulators of TOR reporter AGP1-GFP in yeast. shares compounds with LAP4 TOR yeast. S. cerevisiae AGP1-GFP strain, flow cytometry GFP, 3 h. percent response vs DMSO, % at 10 µM. 590 tested, under 10 active;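 active = over 150 percent of DMSO response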;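 also: median GFP channel fluorescence over all cells without mother daughter split; sample median GFP divided by mean DMSO control so 100% equals DMSO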
s288c autofluor – compound is autofluorescent in yeast s288c cells | shares compounds with LAP4 TOR yeast | S. cerevisiae s288c, 520 nm autofluorescence, flow cytometry, 3 h; hits give high values; zero means same as solvent-only cells | fluorescence change (kMESF span) at 33 µM | 610 tested, under 10 active | AID 2757;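 active = fluorescence span over the dose series, or activity score, above about 33, limit read from the data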
Yeast autofl DR – yeast s288c autofluorescence artifact in dose response; 110 tested, under 10 active; fluorescence change (span) at 33 µM; shares compounds with LAP4 TOR yeast; S. cerevisiae s288c parental, compound autofluorescence, flow cytometry, 3 h;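 active = fluorescence change span, or the activity score built from it, above 25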
TORC1 bypass gr – wildtype yeast growth loss with TORC1 bypass cells unaffected; shares compounds with LAP4 TOR yeast; S. cerevisiae BY4741 spot growth rating, 48-72 h; hits give low values; growth rating (0-3) at 30 µM; 120 tested, under 10 active; AID 504456;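 active = growth rating at most 1 for wild type yeast while the TORC1 bypass strain still grows fully, rated 3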
Starred values were filed as active, the others as inactive; [ ] = another dose, or the depositor's remark. Most compounds without a hit are left out; they make up all but 0.92% or so of the library.

What do the screens show for `O=C(NNC(=S)NC(=O)C12CC3CC(CC(C3)C1)C2)c1ccncc1`?
MEP2-GFP yeast: 117.3; AGP1 TOR yeast: 93.7; LAP4 TOR yeast: 181.7*; RPL19A TOR yeast: 82.7; s288c autofluor: 1.5

Results for O=S(=O)(/N=C(\Sc1ccccc1)c1ccccc1)c1ccc(Cl)cc1 ?
MEP2-GFP yeast: 99.8; AGP1 TOR yeast: 96.1; LAP4 TOR yeast: 111.3; RPL19A TOR yeast: 96.6; CIT2-GFP yeast: 85.8; LAP4-GFP pick2: 110.2; MEP2 cherry2: 104.8; RPL19A-GFP pick2: 98.0; CIT2-GFP pick2: 98.7; AGP1-GFP pick2: 100.3

How did O=C(O)c1cccc(-n2cccc2/C=C/[N+](=O)[O-])c1 do in these assays?
MEP2-GFP yeast: 93.8; AGP1 TOR yeast: 102.8; LAP4 TOR yeast: 162.7*; RPL19A TOR yeast: 93.5; CIT2-GFP yeast: 91.6; LAP4-GFP pick2: 110.2; MEP2 cherry2: 99.6; RPL19A-GFP pick2: 104.2; CIT2-GFP pick2: 116.8; AGP1-GFP pick2: 102.9

Results for COc1ccc(CCN2CC(C(=O)NCc3nc4ccccc4n3C)CCC2=O)cc1 (stereo unspecified) ?
MEP2-GFP yeast: 94.6; AGP1 TOR yeast: 94.3; LAP4 TOR yeast: 95.8; RPL19A TOR yeast: 90.1; CIT2-GFP yeast: 95.6

How did COc1ccc(-c2c(C)nn3c(C)cc(C)nc23)cc1 do in these assays?
MEP2-GFP yeast: 101.9; AGP1 TOR yeast: 95.7; LAP4 TOR yeast: 93.9; RPL19A TOR yeast: 103.0; CIT2-GFP yeast: 101.5

Results for COc1ccc2nccc(/C=C/c3ccnc4ccc(OC)cc34)c2c1 ?
MEP2-GFP yeast: 90.8; AGP1 TOR yeast: 65.3; LAP4 TOR yeast: 137.2; RPL19A TOR yeast: 62.0; CIT2-GFP yeast: 68.3; LAP4-GFP pick2: 110.6; MEP2 cherry2: 111.5; RPL19A-GFP pick2: 93.5; CIT2-GFP pick2: 92.7; AGP1-GFP pick2: 92.5

Results for Cn1nc(-c2ccccc2)c2nc3ccccc3nc21 ?
MEP2-GFP yeast: inconclusive; LAP4 TOR yeast: inconclusive; RPL19A TOR yeast: inconclusive; CIT2-GFP yeast: 91.9

What do the screens show for `Cn1c(Cl)cnc1C1CC(=O)c2cc(Cl)ccc2O1` (stereo unspecified)?
MEP2-GFP yeast: 99.7; AGP1 TOR yeast: 98.4; LAP4 TOR yeast: 209.9*; RPL19A TOR yeast: 93.5; CIT2-GFP yeast: 92.8; LAP4-GFP pick2: 100.0; MEP2 cherry2: 99.8; RPL19A-GFP pick2: 97.9; CIT2-GFP pick2: 96.1; AGP1-GFP pick2: 96.0

How did O=C(C[n+]1cc(Br)cc2ccccc21)c1ccc(Br)cc1 do in these assays?
MEP2-GFP yeast: 107.4; AGP1 TOR yeast: 109.3; LAP4 TOR yeast: 98.0; RPL19A TOR yeast: 108.5; CIT2-GFP yeast: 102.1

Results for CCCOc1ccc(C(=O)N(CC(C)C)c2c(N)n(Cc3ccccc3)c(=O)[nH]c2=O)cc1 ?
MEP2-GFP yeast: 97.2; AGP1 TOR yeast: 106.7; LAP4 TOR yeast: 108.0; RPL19A TOR yeast: 96.2; CIT2-GFP yeast: 101.6

Results for O=[N+]([O-])c1c(Nc2ccccn2)cc(Cl)c2nonc12 ?
MEP2-GFP yeast: 951.3*; AGP1 TOR yeast: 133.8; LAP4 TOR yeast: 673.6*; RPL19A TOR yeast: 162.0; CIT2-GFP yeast: 455.8*; s288c autofluor: 37*

What do the screens show for `CC(=O)c1ccc(NC(=O)Cn2c3ccccc3c3nc(=O)cc(C)n32)cc1`?
MEP2-GFP yeast: 155.5; AGP1 TOR yeast: 71.2; LAP4 TOR yeast: 92.5; RPL19A TOR yeast: 56.0; CIT2-GFP yeast: 84.0; LAP4-GFP pick2: 100.0; MEP2 cherry2: 101.5; RPL19A-GFP pick2: 100.0; CIT2-GFP pick2: 97.2; AGP1-GFP pick2: 99.9

Results for O=C(/C=C/c1ccccc1[N+](=O)[O-])c1ccccc1Br ?
MEP2-GFP yeast: 103.9; AGP1 TOR yeast: 92.1; LAP4 TOR yeast: 156.2*; RPL19A TOR yeast: 97.1; CIT2-GFP yeast: 83.4; s288c autofluor: 8.77

Results for CC(Oc1ccc2c3c(c(=O)oc2c1)CCC3)C(=O)NCCN1CCOCC1 (stereo unspecified) ?
MEP2-GFP yeast: 110.9; AGP1 TOR yeast: 107.6; LAP4 TOR yeast: 100.6; RPL19A TOR yeast: 103.9; CIT2-GFP yeast: 102.4

Results for CCOc1cc(/C=C\c2[nH]c(=O)[nH]c(=O)c2[N+](=O)[O-])ccc1OC(C)CC (stereo unspecified) ?
MEP2-GFP yeast: 101.4; AGP1 TOR yeast: 88.6; LAP4 TOR yeast: 85.2; RPL19A TOR yeast: 96.5; CIT2-GFP yeast: 93.3

How did CC1(C(=O)NC(=S)NNC(=O)c2ccncc2)CCCCC1 do in these assays?
MEP2-GFP yeast: 543.5*[may fluoresce green]; AGP1 TOR yeast: 155.8*[may fluoresce green]; LAP4 TOR yeast: 160.4*[may fluoresce green]; RPL19A TOR yeast: 73.9; CIT2-GFP yeast: 227.2*[may fluoresce green]; LAP4-GFP pick2: 101.9; MEP2 cherry2: 104.8; RPL19A-GFP pick2: 100.0; CIT2-GFP pick2: 107.4; AGP1-GFP pick2: 97.5; s288c autofluor: 0.2

How did O=C(c1cccc(Cl)c1)N1CCC(N2CCC(C(=O)N3CCOCC3)CC2)CC1 do in these assays?
MEP2-GFP yeast: 95.7; AGP1 TOR yeast: 100.1; LAP4 TOR yeast: 93.3; RPL19A TOR yeast: 102.8; CIT2-GFP yeast: 101.5

What do the screens show for `O=c1c2ccccc2oc2cc(C#CC3(O)CCCCC3)ccc12`?
MEP2-GFP yeast: 91.7; AGP1 TOR yeast: 84.0; LAP4 TOR yeast: 153.4*; RPL19A TOR yeast: 100.4; CIT2-GFP yeast: 80.2; LAP4-GFP pick2: 106.2; MEP2 cherry2: 113.5; RPL19A-GFP pick2: 94.8; CIT2-GFP pick2: 107.1; AGP1-GFP pick2: 93.0

How did COc1ccc(N2C(=O)C(Cl)=C(Oc3cccc(OC)c3)C2=O)cc1 do in these assays?
MEP2-GFP yeast: 82.9; AGP1 TOR yeast: 75.0; LAP4 TOR yeast: 197.5*; RPL19A TOR yeast: 71.0; CIT2-GFP yeast: 101.9; s288c autofluor: 1.13
